Source: PubChem (Johns Hopkins Ion Channel Center)
KCNQ2 enhance – KCNQ2 (rat) channel potentiation | O88943 | CHO-K1 KCNQ2, FluxOR thallium flux fluorescence; hits give high values | B-score at 10 µM | actives 0.54% (n = 310,000) | AID 2239;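 active = fluorescence ratio B-score at least 3 SD of library B-scores, with initial fluorescence B-score within 3 of them, cut at about 5.3 in these data; same plate scores as AID 2156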;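 also: B-score of peak minus minimum over baseline fluorescence ratio after K+ and Tl+ stimulus; positive B-score means potentiation of KCNQ2 with more thallium influx and brighter signal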
Target sequence (O88943 whole entry, looked up): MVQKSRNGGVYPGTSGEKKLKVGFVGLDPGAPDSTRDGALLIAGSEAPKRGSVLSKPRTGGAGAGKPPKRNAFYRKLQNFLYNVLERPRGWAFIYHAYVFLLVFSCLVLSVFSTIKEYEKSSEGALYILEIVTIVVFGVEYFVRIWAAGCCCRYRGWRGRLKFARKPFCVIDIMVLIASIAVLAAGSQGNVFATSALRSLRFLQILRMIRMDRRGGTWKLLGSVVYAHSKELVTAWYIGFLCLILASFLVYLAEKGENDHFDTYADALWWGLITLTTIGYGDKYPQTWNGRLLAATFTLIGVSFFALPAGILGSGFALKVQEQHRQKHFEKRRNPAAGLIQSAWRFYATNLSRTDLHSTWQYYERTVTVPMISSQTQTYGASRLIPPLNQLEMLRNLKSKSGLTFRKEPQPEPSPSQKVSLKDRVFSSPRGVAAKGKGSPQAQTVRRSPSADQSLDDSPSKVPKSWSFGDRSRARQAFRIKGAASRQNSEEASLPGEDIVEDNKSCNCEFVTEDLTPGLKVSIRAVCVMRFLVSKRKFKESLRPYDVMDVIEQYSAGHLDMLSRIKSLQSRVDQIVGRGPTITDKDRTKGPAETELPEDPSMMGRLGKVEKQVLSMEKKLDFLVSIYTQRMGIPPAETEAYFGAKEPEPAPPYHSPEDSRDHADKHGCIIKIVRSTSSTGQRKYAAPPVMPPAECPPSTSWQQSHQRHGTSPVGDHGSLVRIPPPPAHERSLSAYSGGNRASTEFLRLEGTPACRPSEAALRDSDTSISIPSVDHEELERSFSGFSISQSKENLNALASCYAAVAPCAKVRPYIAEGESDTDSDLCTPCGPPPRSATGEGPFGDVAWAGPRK
KCNQ2 block – inhibitors of rat KCNQ2 potassium channel | B-score at 10 µM | actives 1.1% (n = 310,000) | CHO-K1 KCNQ2, FluxOR thallium flux, 20 min; hits give low values;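 active = fluorescence ratio B-score at most minus 3 library SDs, with starting brightness B-score within 2 library SDs, cut at about -5.5 in these data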
Kir21 conf inh – confirmation of mouse Kir2.1 potassium channel inhibitors; Tl flux remaining, % of negative control (hits give low values), % at 10 µM; Kir2.1-expressing cells, FluxOR thallium flux fluorescence; hits give low values; shares compounds with KCNQ2 enhance; actives 41% (n = 2,300);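 active = Primary-screen hit whose thallium flux fell at least 3 control SD below untreated wells in both duplicates, with normal baseline fluorescence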
HEK293 Tl flux – alters thallium flux in parental HEK293 cells, Kir2.1 counter-screen; shares compounds with KCNQ2 enhance; FluxOR thallium flux fluorescence; 0% = unstimulated blank wells; FluxOR signal as % of negative control (100 = no effect), % at 10 µM; actives 19% (n = 2,300); AID 2105;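 active = dye signal at least 3 control SD above or below untreated wells in both duplicates, raw fluorescence within 3, either direction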;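 also: percent is based on the flux ratio of peak minus minimum fluorescence over baseline F0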
CHO-K1 Tl ctr – alters thallium flux in parental CHO-K1 cells, KCNQ2 counter-screen | shares compounds with KCNQ2 enhance | FluxOR thallium flux fluorescence; zero = vehicle mean+3SD, 100% = vehicle-minus-blank window | activity increase over 3SD of controls, % at 10 µM | actives 43% (n = 1,200) | AID 2282;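 active = signal rise of at least 3 SD above the untreated control mean, in both duplicate wells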;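 also: counter screen of KCNQ2 potentiator hits so any rise reflects channel-independent effects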
KCNQ1 sel pot – human KCNQ1 counter-target activity of KCNQ2 potentiators; shares compounds with KCNQ2 enhance; CHO KCNQ1 stable, FluxOR thallium flux fluorescence; beyond 3SD, as % of vehicle-control signal; activation over 3SD threshold, % at 10 µM; actives 28% (n = 1,200); AID 2283;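 active = fluorescence ratio rise of at least 3 SD of vehicle wells above their mean, in both replicate wells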
KCNQ2 pot confirm – rat KCNQ2 channel potentiator confirmation; shares compounds with KCNQ2 enhance; potentiation, less the hit threshold, % at 10 µM; CHO-KCNQ2 cells, FluxOR thallium flux fluorescence; actives 68% (n = 1,200);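 active = fluorescence ratio rising 3 SD or more over the vehicle control mean in both replicates, plus primary screen hit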;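 also: peak minus minimum thallium fluorescence divided by baseline after K/Tl stimulus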
Kir2-1 sel – selectivity of KCNQ2 potentiators: effect on mouse Kir2.1. shares compounds with KCNQ2 enhance. HEK293 Kir2.1, FluxOR thallium flux fluorescence. activity over 3SD threshold, % at 10 µM. actives 2% (n = 1,200);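 active = fluorescence ratio rise of at least 3 SD above the vehicle-control mean, seen in both replicates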
KCNQ2 W236L pot – rat KCNQ2 W236L mutant potentiation by KCNQ2 potentiators. AID 2558. CHO KCNQ2-W236L, automated patch clamp current. shares compounds with KCNQ2 enhance. actives 10% (n = 940). current increase over 3SD of negative controls (%), hits give high values, % at 25 µM;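 active = current increase at least 3 SD of the untreated controls above them in both duplicate recordings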
Large screens that a line does not name were inactive (follow-up assays come after a bar, where shown). Compounds with a hit are over-represented: about 1.6% of the library has one in this group of screens.

Cn1nc(C(=O)OCC(=O)Nc2ccc(S(N)(=O)=O)cc2)c2ccccc2c1=O	none
CN(C)CC/C=C1/c2ccc(F)cc2Sc2ccc(Cl)cc21	KCNQ2 block -5.8 | Kir21 conf inh inactive | HEK293 Tl flux inactive
COc1cc(CCC(=O)OCC(=O)Nc2ccc(Br)cc2F)cc(OC)c1OC	none
COC(=O)Cc1c(C)c2ccc(OCC(=O)NC3CCS(=O)(=O)C3)cc2oc1=O (centres undefined)	none (no result: KCNQ2 enhance)
CC1CCc2c(sc3nn[nH]c(=O)c23)C1 (centres undefined)	none
COc1ccc2oc(C(=O)OCC(=O)N(C)CC(=O)Nc3ccc(C)cc3)c(C)c2c1	KCNQ2 enhance 7.4 | Kir21 conf inh inactive | HEK293 Tl flux inactive | CHO-K1 Tl ctr 32 | KCNQ1 sel pot inactive | KCNQ2 pot confirm inactive | Kir2-1 sel inactive
FC(F)(F)c1cnc(Oc2ccccc2-c2nnco2)c(Cl)c1	KCNQ2 enhance 7.44 | Kir21 conf inh inactive | HEK293 Tl flux inactive | CHO-K1 Tl ctr inactive | KCNQ1 sel pot inactive | KCNQ2 pot confirm 52.7 | Kir2-1 sel inactive | KCNQ2 W236L pot inactive
O=c1c2ccccc2nc(COc2ccccc2)n1/N=C/c1ccc(O)c(O)c1	none (no result: KCNQ2 enhance)
O=C(c1cccc(-c2nnc(-c3ccccc3)o2)c1)N1CCCCC1	none
COc1ccccc1CNCC(c1ccccc1)c1ccccc1	none (no result: KCNQ2 enhance) | Kir21 conf inh 48.5% | HEK293 Tl flux inactive
Cc1ccc(-c2cc(C(=O)NCCCn3ccnc3)c3ccccc3n2)s1	none (no result: KCNQ2 enhance)
O=C(O)COc1ccc(=O)n(-c2ccccc2)n1	none
C=CCNC(=O)c1cc2c(=O)n3ccccc3nc2s1	none (no result: KCNQ2 enhance)
Cc1cccc(CCNC(=O)C2CCN(S(=O)(=O)N3CCOCC3)CC2)c1	none
Nc1ccc(Sc2ccc([N+](=O)[O-])cc2)cc1	none
Cc1sc2nc[nH]c(=S)c2c1-c1ccccc1	KCNQ2 enhance 11.7 | Kir21 conf inh inactive | HEK293 Tl flux inactive | CHO-K1 Tl ctr inactive | KCNQ1 sel pot 13.3 | KCNQ2 pot confirm 39.7 | Kir2-1 sel inactive | KCNQ2 W236L pot inactive
COc1ccc(C[C@H]2CN3C(=NC[C@@H]3Cc3ccc(O)cc3)N2C[C@H](C)NC(=O)c2ccc(C)c(Br)c2)cc1	none (no result: KCNQ2 enhance) | Kir21 conf inh 48% | HEK293 Tl flux inactive
Cc1cn(CC(=O)c2ccccc2)c2ccccc12	none (no result: KCNQ2 enhance)
CCOC(=O)C1=C(C)NC(SC)=C(C#N)C1CC(C)C (centres undefined)	none (no result: KCNQ2 enhance) | Kir21 conf inh 74% | HEK293 Tl flux inactive
CCCCCCCCCCCC1=C(O)C(=O)C=C(O)C1=O	none
Cc1ccc(Sc2ncccc2C(=O)NCc2cc([N+](=O)[O-])ccc2O)cc1C	none
CCC1(CC)C(=O)C2=C3C1[C@H](C(=O)OC)C=C(C(=O)OC)C[C@H]3n1c(=O)n(C)c(=O)n1[C@H]2C (some centres undefined)	none
O=C(OCC(=O)N1CCCc2ccccc21)c1cc(Br)ccc1O	none
Nc1cccc(Oc2ccc3c(c2)C(=O)NC3=O)c1	none (no result: KCNQ2 enhance)
COc1ccccc1C(=O)N/C(=C\c1cn(C)c2ccccc12)C(=O)N1CCOCC1	none (no result: KCNQ2 enhance)
CCn1cc(C(=O)N2CCN(c3ccc(OC)cc3)CC2)c(=O)c2cc(S(=O)(=O)N3CCOCC3)ccc21	none (no result: KCNQ2 enhance)
CCC1=NN(C(=O)c2ccc(Cl)cc2)C(O)(c2ccccc2)C1 (centres undefined)	none
OC(CNCC1(N2CCCCC2)CCCCC1)COc1ccc(Cl)cc1Cl (centres undefined)	none | Kir21 conf inh 50% | HEK293 Tl flux 75%
C/C(N)=C(/C#N)C(=O)COC(=O)C1CCC(C(C)(C)C)CC1 (centres undefined)	none | Kir21 conf inh 28% | HEK293 Tl flux inactive | CHO-K1 Tl ctr 8.1 | KCNQ1 sel pot inactive | KCNQ2 pot confirm 7.8 | Kir2-1 sel inactive | KCNQ2 W236L pot inactive
COc1ccc(C2c3[nH]c4ccccc4c3C[C@H]3C(=O)N(c4ccccc4C(=O)N4CCC[C@H]4C(=O)O)C(=O)N23)cc1 (some centres undefined)	none
Cc1ncc(CN2CCCC(C(=O)Nc3ccc(-n4ccnc4C)cc3)C2)cn1 (centres undefined)	none
COc1ccc(NC(=O)CN(C)C(=O)c2cc(-c3ccc(OC)cc3)nc3ccccc23)cc1	none
O=C(CCNS(=O)(=O)c1ccccc1)N1CCC(Cc2ccccc2)CC1	KCNQ2 enhance 10.5 | Kir21 conf inh inactive | HEK293 Tl flux inactive | CHO-K1 Tl ctr 13.9 | KCNQ1 sel pot 87.7 | KCNQ2 pot confirm 8.7 | Kir2-1 sel inactive | KCNQ2 W236L pot inactive
O=C(Nc1cc2c(cc1C(=O)O)OCCCO2)c1ccc(F)cc1F	none
O=C(N/C=C\c1ccccc1)NCc1ccc(Cl)cc1Cl	none (no result: KCNQ2 enhance)
COC(=O)c1cn(NC(=O)C2CCC(C)CC2)c(=O)c2ccccc12 (centres undefined)	none (no result: KCNQ2 enhance)
COc1ccc(CCNC2CCc3ccccc3C2)cc1 (centres undefined)	none | Kir21 conf inh 40% | HEK293 Tl flux inactive
Cc1ccc(CNC(=O)C2CCN(S(=O)(=O)c3ccc4c(c3)CC(C)N4C(=O)C3CCC3)CC2)o1 (centres undefined)	KCNQ2 enhance 6.6 | Kir21 conf inh inactive | HEK293 Tl flux inactive | CHO-K1 Tl ctr inactive | KCNQ1 sel pot inactive | KCNQ2 pot confirm inactive | Kir2-1 sel inactive
CCCCCN(C(=O)CCC(=O)OCCOc1cccc(Cl)c1)c1c(N)n(CCCC)c(=O)[nH]c1=O	none
O=C(Nc1cccc(-c2cccc(Cl)c2)c1)C1CCN(Cc2ccc(CO)o2)CC1	none (no result: KCNQ2 enhance) | Kir21 conf inh 63% | HEK293 Tl flux inactive
NC(=O)C1=C[C@@H](C2CCCCC2)C[C@@H](OCc2ccc(CO)cc2)O1	none | Kir21 conf inh 52% | HEK293 Tl flux inactive
COc1ccc(CNCc2cccc(C)c2)cc1	none
COC(=O)c1ccccc1SC(CC(=O)c1ccccc1)c1ccc(F)cc1 (centres undefined)	none (no result: KCNQ2 enhance)
COc1ccccc1NC(=O)C(C)OC(=O)CCCOc1ccccc1 (centres undefined)	none (no result: KCNQ2 enhance)
N/C(=N\OC(=O)COc1ccc(Br)cc1)c1ccncc1	none
Cc1ccccc1NC(=O)CN1C(=O)N/C(=C\c2ccccc2OCc2ccc(C(=O)O)cc2)C1=O	none
